Assay outcomes as filed in PubChem BioAssay.
The list is not random: actives were taken first. Their share in the collection is about 4.6%.
TIM10 inh = growth inhibitors of TIM10 yeast strain | inhibition, % at 10 µM | 330,000 compounds, 1.4% hits | S. cerevisiae TIM10 strain growth, BacTiter-Glo luminescence, 24 h;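 active means inhibition of 40% or more at the single tested concentration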;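 further: wild-type TIM10 isogenic control strain grown at permissive 25 °C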
tim10-1 inh = inhibits growth of tim10-1 mutant yeast | S. cerevisiae tim10-1 ts strain growth, BacTiter-Glo, 24 h | inhibition, % at 20 µM | 330,000 compounds, 2.2% hits;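 active means inhibition of at least 40%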;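 further: mutant grown at 25 °C; 0% = DMSO wells with yeast and 100% = wells holding no yeast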
tim23-1 inh = tim23-1 yeast growth inhibition; S. cerevisiae tim23-1 growth, BacTiter-Glo luminescence, 24 h; inhibition, % at 20 µM; 330,000 compounds, 1.3% hits; AID 463212;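 active means growth inhibition of the mutant yeast at or above 50%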;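 further: temperature-sensitive mutant grown at 25 °C; plate controls were DMSO-treated mutant yeast for no effect and medium wells lacking yeast for full effect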
SKKanGAS inh = inhibitors of SKKanGAS S. pyogenes growth in kanamycin (SK-promoter or general growth effect). BacTiter-Glo, 6 h. inhibition, % at 7.5 µM. 300,000 compounds, 1.3% hits. AID 1662;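 active means mean replicate score, as percent of positive control median, at least 50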;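 further: strain carries kanamycin resistance gene driven by streptokinase promoter and grows in 40 µg/ml kanamycin; loss of luminescence reflects streptokinase promoter inhibition or plain growth inhibition; 0% = median of DMSO wells and 100% = positive control at its reference dose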
NALP3 yeast inh = blocks the NALP3 inflammasome reconstituted in yeast | Yeast reconstituted NLRP3/ASC/caspase-1, beta-gal luminescence, 24 h | inhibition, % at 10 µM | AID 2825 | 330,000 compounds, 0.39% hits;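 active means inhibition of 50% or more; inactive means inhibition below 50%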;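 further: plate controls were induced DMSO wells for no effect and uninduced yeast grown without galactose for full effect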
tim10-1 conf = confirmation of tim10-1 mutant yeast growth inhibitors | S. cerevisiae tim10-1 ts strain growth, BacTiter-Glo, 24 h | 7,400 compounds, 56% hits | inhibition, % at 20 µM | shares compounds with tim10-1 inh;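 active means inhibition of yeast growth at or above a set limit in either of two repeat tests at 20 µM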;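 further: tim10-1 mutant grown at permissive 25 °C to find synthetic lethal compounds; 0% = DMSO yeast wells and 100% = medium wells without yeast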
TIM10 conf = confirmation of TIM10 yeast growth inhibitors | shares compounds with TIM10 inh | S. cerevisiae tim10 strain growth, BacTiter-Glo luminescence, 24 h | inhibition, % at 10 µM | 4,600 compounds, 63% hits;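 active means inhibition of yeast growth at or above a set limit in either of two replicates at 10 µM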;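 further: this counterscreen used the strain with wild-type TIM10; 0% = yeast with DMSO and 100% = medium wells lacking yeast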
tim23-1 conf = confirmation of tim23-1 mutant yeast growth inhibitors | inhibition, % at 20 µM | S. cerevisiae tim23-1 growth, BacTiter-Glo luminescence, 24 h | AID 463218 | shares compounds with tim23-1 inh | 4,400 compounds, 83% hits;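 active means inhibition above about 39% in either of two replicate wells at 20 µM, limit read from the data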;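 further: temperature-sensitive tim23-1 mutant grown at 25 °C; 0% = DMSO wells with yeast and 100% = medium wells without yeast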
Active calls of the source: *; . = no result shown.

SMILES | TIM10 inh | tim10-1 inh | tim23-1 inh | SKKanGAS inh | NALP3 yeast inh | TIM10 conf | tim23-1 conf | others
COC(=O)C1=C(c2ccccc2OCc2ccccc2)C[C@@H]2CC[C@H]1N2C(=O)NCc1cccc(C(F)(F)F)c1 | 11 | 17 | 18 | . | 15 | . | .
C[C@]12CC[C@H](O)CC1=CCC1C2CC[C@@]2(C)C1CC[C@@H]2OCc1ccccc1 (stereo partly specified) | -13 | -6 | 1 | . | 16 | . | .
O=C(c1ccc2c(c1)N(Cc1ccc(F)cc1)CCS2)N1CCC2(CC1)OCCO2 | -3 | 40* | 32 | -5 | 9 | . | . | tim10-1 conf=10
Cc1ncc2n1-c1ccc(Cl)cc1C(c1ccccc1F)=NC2 | 6 | -8 | 5 | . | 1 | . | .
O=c1[nH]c(=S)n(CCC2=CCCCC2)c(O)c1/C=N/N1CCOCC1 | 36 | 37 | 52* | 6 | 11 | . | 37*
Cc1ccc(-c2cc(-c3ccccc3)cc(-c3ccccc3)[n+]2-c2ccccc2)cc1 | 41* | 24 | 21 | -4 | 30 | 35* | .
O=c1c2ccccc2nc(/C=C/c2ccc(O)cc2)n1-c1ccccc1O | 4 | 14 | 31 | 35 | -1 | . | .
O=C(N/N=C/c1c(O)n(C2CCCCC2)c(=S)[nH]c1=O)c1ccccc1O | -3 | 53* | 24 | 55* | 26 | . | . | tim10-1 conf=4
CC(=O)O[C@H]1CC[C@@]2(C)C(=CC(=O)C3C2CC[C@@]2(C)C3C[C@H](OC(C)=O)[C@@H]2OC(C)=O)C1 (stereo partly specified) | 4 | 8 | 5 | . | 15 | . | .
COc1ccc(OC)c(N2C(=O)NC(=O)/C(=C\c3ccc([N+](=O)[O-])s3)C2=O)c1 | 84* | 69* | 52* | 10 | -15 | 40* | 72* | tim10-1 conf=73*
CC1CCCC(C)N1/N=C/c1c[nH]c2ccc(Br)cc12 (stereo unspecified) | 42* | 34 | 11 | 0 | 5 | -38 | .
C[C@]12CCC3C(CC[C@H]4C[C@H](N)CC[C@]34C)C1CC[C@H]2O (stereo partly specified) | 1 | 22 | 21 | -2 | 25 | . | .
CN1C(=O)NC(=O)/C(=C/c2ccc([N+](=O)[O-])s2)C1=O | 90* | 74* | 71* | 8 | 11 | 44* | 80* | tim10-1 conf=67*
CC(C)[N+]12CCC(CC1)C(C(O)(c1ccccc1)c1ccccc1)C2 (stereo unspecified) | 2 | 5 | -1 | 11 | 11 | . | .
Clc1cc(Cl)c(-c2cc(Cl)c(Cl)cc2Cl)cc1Cl | -1 | -19 | -22 | . | 3 | . | .
Cn1cccc1C1CCCN1CC(=O)Nc1ccc(C#N)c(Cl)c1 (stereo unspecified) | 5 | 13 | 11 | . | 22 | . | .
Cn1cccc1/C=C1/C(=O)NC(=S)N(Cc2ccc(F)cc2)C1=O | 84* | -10 | -5 | 9 | 19 | 86* | .
N#CC(C#N)=Cc1ccc(N2CCCC2)cc1 | -2 | 41* | 10 | -1 | 42 | . | . | tim10-1 conf=17
Cc1ccc(CN2CCSc3ccc(C(=O)N4CCC5(CC4)OCCO5)cc32)cc1 | 5 | 46* | 43 | 1 | 4 | . | . | tim10-1 conf=3
CC(C)C(=O)c1cn(Cc2ccc(C#N)cc2)c2ccccc12 | 41* | 25 | 18 | -1 | -17 | 8 | .
Oc1ccccc1C1NCc2ccccc2-n2cccc21 (stereo unspecified) | 14 | 11 | 4 | -1 | 20 | . | .
Cc1ccc(-c2nn(Cc3ccccc3)cc2C=O)cc1C | 52* | 31 | 53* | -4 | 23 | 55* | 58*
C[C@@H]1CC[C@@]2(NC1)O[C@H]1C[C@H]3[C@@H]4CC=C5C[C@@H](O)CC[C@]5(C)[C@H]4CC[C@]3(C)[C@H]1[C@@H]2C | 49* | 51* | 54* | -1 | -2 | 51* | 68* | tim10-1 conf=27
O=C(CCCOc1ccc(Cl)cc1Cl)N1CCC2(CC1)OCCO2 | 24 | 42* | 30 | -1 | 18 | . | . | tim10-1 conf=33*
CCOP(=O)(OCC)/C(C#N)=C/c1ccc(Br)cc1 | 51* | 45* | 69* | 16 | 19 | 52* | 56* | tim10-1 conf=39*
SMILES | TIM10 inh | tim10-1 inh | tim23-1 inh | SKKanGAS inh | NALP3 yeast inh | TIM10 conf | tim23-1 conf | others
c1ccc(-c2[nH]c(-c3ccccc3)[n+](CC3CO3)c2-c2ccccc2)cc1 (stereo unspecified) | 48* | 49* | 55* | -15 | -17 | -11 | 50* | tim10-1 conf=34*
Cc1ccc(Cn2cc(C=O)c(-c3ccc(F)cc3)n2)cc1 | 20 | 29 | 49 | -4 | 24 | . | .
O=C1N[C@H](Cc2ccccc2)C(=O)N2[C@@H]3[C@H](C[C@@H]12)c1ccccc1N3OOSc1ccccc1 | 41* | 31 | 24 | -1 | 13 | 25 | .
NC1=C([N+](=O)[O-])C(c2ccc3c(c2)OCO3)c2c(c3ccccc3oc2=O)O1 (stereo unspecified) | 1 | 5 | 16 | -13 | -4 | . | .
CCN1C[C@]2(OC(=O)c3ccccc3NC(C)=O)CCC(OC)C34C5C[C@H]6C(OC)[C@]5(O)[C@](O)(C[C@@H]6OC)C(C[C@@H]32)[C@H]14 (stereo partly specified) | 2 | 6 | 0 | 0 | 6 | . | .
O=C(OCC(=O)c1ccc([N+](=O)[O-])cc1)/C(=C/c1ccc(Cl)cc1)NC(=O)c1ccccc1 | 45* | 35 | 31 | 14 | 2 | 23 | .
CCCCCn1c(=O)c(C(=O)Nc2ccccn2)c(O)c2ccccc21 | -5 | -20 | -4 | 1 | 30 | . | .
COc1cc(-n2c(=S)[nH]c3ccccc3c2=O)c(Cl)cc1Cl | 23 | 25 | 52* | 1 | 19 | . | 38
CC(C)Oc1cc(-n2c(=S)[nH]c3ccccc3c2=O)c(Cl)cc1Cl | 45* | 45* | 53* | 1 | 12 | 42* | 52* | tim10-1 conf=24
C[C@]12C=CC(=O)C=C1C=C[C@@H]1C2CC[C@]2(C)C(=O)CCC12 (stereo partly specified) | 10 | 19 | 25 | -3 | 25 | . | .
CCCCn1c(=O)c(C(=O)NCc2ccc(Cl)cc2)c(O)c2ccccc21 | -15 | -15 | 8 | 25 | 10 | . | .
COCCCn1c(N)c(C(=O)OC(C)COC)c2nc3ccccc3nc21 (stereo unspecified) | 4 | -2 | 20 | 4 | 3 | . | .
CC(C)(C)N(NC(=O)c1ccccc1)C(=O)c1ccccc1 | 40* | -3 | -10 | -3 | 4 | -3 | .
C=C(C)[C@@]12OC3(c4ccccc4)O[C@@H]1C1[C@@H]4O[C@]4(CO)[C@@H](O)[C@]4(O)C(=O)C(C)=C[C@H]4[C@@]1(O3)[C@H](C)[C@H]2OC(=O)/C=C/C=C/c1ccccc1 (stereo partly specified) | 18 | 19 | 10 | 30 | 9 | . | .
Fc1cccc(C2NCc3ccccc3-n3cccc32)c1 (stereo unspecified) | 16 | 21 | 19 | -1 | 27 | . | .
